Data: PubChem BioAssay (NCATS)
Inconclusive results are not listed. Values without a mark were called inactive. Calls come from the whole dose curve; as a rule, active = well fitted inhibition curve with a large enough effect; inconclusive = small, poorly fitted or top-dose-only effect; inactive = flat fitted curve, though single readings scatter.

Biological target: Calcium and integrin-binding protein 1 (Homo sapiens) (UniProt Q99828)
Experiment: Primary qHTS for Identification of Calcium Integrin Binding Protein 1 (CIB1) Competitor (AID 1508620);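 note: GST tagged CIB1 binding a fluorescein labelled alphaIIb integrin peptide tracer; top concentration of the series differs between compounds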
Settings: CIB1-GST / FITC-alphaIIb peptide fluorescence polarization; series mostly up to 114 µM; activity change, negative = inhibition: at the top concentration
Method in brief: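 CIB1-GST (1 uM final) and compound incubated 15 min at room temperature before adding FITC-alphaIIb peptide tracer (100 nM final). Competition for binding read by fluorescence polarization (ex 480, em 540) after another 15 min at room temperature.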
% is set by controls: 0 for no effect and ±100 for the full control effect.

Sequence of Calcium and integrin-binding protein 1 (Homo sapiens) (Q99828 whole entry, looked up): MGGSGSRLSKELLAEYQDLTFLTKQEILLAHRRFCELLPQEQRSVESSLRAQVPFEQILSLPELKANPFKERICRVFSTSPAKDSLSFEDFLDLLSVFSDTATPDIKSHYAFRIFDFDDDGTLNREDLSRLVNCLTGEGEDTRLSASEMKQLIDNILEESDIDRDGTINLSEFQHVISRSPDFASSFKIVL

Row | Structure (SMILES) | activity change, negative = inhibition [%]
1 | Cc1ccc(NC(=O)c2cnn3c(C)cc(C)nc23)c(C)c1 | 2.89
2 | CCOc1ccc(C(C)CNC(=O)c2cc3sccc3n2Cc2ccccc2)cc1OCC (centres undefined) | 8.61
3 | O=C(c1ccccc1O)N(Cc1ccccc1)Cc1cccs1 | -2.28
4 | O=C(/C=C/c1cccnc1)Nc1cccc([S+](=O)([O-])Nc2ccccc2F)c1 | -3.4
5 | O=[S+]([O-])(Nc1cnc2ccccc2c1)c1ccc(NCc2ccc(Cl)cc2O)cc1 | -4.96
6 | S=C(Nc1ccc(Cl)c(Cl)c1)Nc1nnc(-c2ccncc2)o1 | -1.5
7 | NC(=O)C1CCN(c2ncc(-c3cccc(N4CCOCC4)c3)s2)CC1 | 0.601
8 | Cc1cc2c(s1)c1cnn(Cc3cc(Cl)ccc3F)c(=O)c1n2C | 6.84
9 | O=C(Nc1ccc2c(c1)OCCO2)Nc1nnc(-c2ccncc2)s1 | -1
10 | O=C(Nc1ccc2c(c1)OCCO2)c1ccc(-c2nc3ccccc3[nH]2)cc1 | 1.12
11 | COc1cccc(NS(=O)(=O)c2ccc3c(c2)CCC(=O)N3)c1 | 2.95
12 | COc1ccc(NC(=S)N2CCN(c3cccc(C(F)(F)F)c3)CC2)nc1 | 6.16
13 | O=[N+]([O-])c1ccccc1S(=O)(=O)Nc1cccc2cccnc12 | -5.17
14 | OCc1ccnc(NC(=S)N2CCN(c3cccc(C(F)(F)F)c3)CC2)c1 | -0.577
15 | CNc1oc(-c2ccc(F)cc2)nc1C#N | -0.387
16 | Cc1ccc(NS(=O)(=O)c2ccc3c(c2)C(Cl)(Cl)C(=O)N3)cc1C | 4.95
17 | Cc1ccc(C)c(SC2CS(=O)(=O)c3ccccc32)c1 (centres undefined) | 1.28
18 | O=C(c1ccccc1O)N(Cc1ccccc1)Cc1ccccc1 | -1.67
19 | Cc1cnc(-c2ccccc2C2COC2)nc1NCc1ccc(-c2cccnc2)cc1 | 2.86
20 | Cc1cccc(C(=O)NCC(=O)OC(C(=O)Nc2cc(C(F)(F)F)ccc2Cl)c2ccccc2)c1 (centres undefined) | 1.26

Row | Structure (SMILES) | activity change, negative = inhibition [%]
21 | NCCCCNc1ncnc2ccc(-c3ccc4c(c3)OCO4)cc12 | -3.47
22 | Cc1c(C(=O)N(C)CC2CCCO2)[nH]c2c1C(=O)CC(c1ccco1)C2 (centres undefined) | -14
23 | N#Cc1c(-c2ccc(F)cc2)no[n+]1[O-] | 4.13
24 | Cc1ccc(-c2ccc(CNc3nc(-c4ccccc4C(C)C)nc4ccccc34)cc2)cn1 | 3.68
25 | Cc1ccccc1C(=O)n1ccc2cc(-c3nc(NC(=O)Cc4ccc5c(c4)OCO5)sc3C)ccc21 | 5.2
26 | N#Cc1c(-c2ccc(OCCOCCOCCN)cc2)no[n+]1[O-] | -8.41
27 | O=S(=O)(c1ccc2ccccc2c1)N1CCN(S(=O)(=O)c2c(F)cccc2F)CC1 | -1.01
28 | Cc1ccc(OCCn2c(CCNC(=O)c3cc(F)cc(F)c3)nc3ccccc32)cc1 | -7.19
29 | O=S(=O)(NC1CCC(CNS(=O)(=O)c2c(F)cccc2F)CC1)c1ccc2c(c1)OCCO2 (centres undefined) | -2.93
30 | COc1ccc(C2Nc3ccccc3C(=O)N2Cc2ccco2)cc1COc1ccc(NC(C)=O)cc1 (centres undefined) | 4.83
31 | FC(F)(F)c1ccccc1-c1nc(NCC#Cc2cccnc2)c2ccccc2n1 | -7.09
32 | COc1cccc(C(=O)NC2CCN(C#N)CC2)c1 | 0.127
33 | COc1ccccc1CNc1ccc(S(=O)(=O)Nc2nccs2)cc1 | 10.1
34 | c1cncc(-c2ccc3ncnc(NCc4cccs4)c3c2)c1 | -3.17
35 | Brc1ccc(-c2ccc(C3Nc4cccc5cccc(c45)N3)o2)cc1 | -20.5
36 | CC(C)c1ccccc1-c1ncc(F)c(NCC2CCN(c3cnccn3)C2)n1 (centres undefined) | -0.61
37 | CC(=O)N(C(C)=O)n1c(C)nc2sc3c(c2c1=O)CCNC3 | -1.44
38 | Cc1cccc(CNc2ncnc3ccc(-c4ccc5c(ccn5C)c4)cc23)c1 | 6.86
39 | Cc1ccccc1-c1csc2ncnc(Sc3nnnn3C)c12 | 2.94
